# This excerpt belongs to a sample that is enriched for hits.
# KDM5B inhibitor = inhibitors of human KDM5B histone demethylase; hit rate 2.6% among 220,000; Potency, µM (titrated, usually from 57.7 µM), hits mostly inhibitors; KDM5B demethylase, FDH-coupled NADH fluorescence (FDH is formaldehyde dehydrogenase); Q9UGL1; active means well fitted inhibition curve with a large enough effect; further: 0% is about no effect; nearly all actives have a fitted effect of over 70% in size
#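 Measured: NADH fluorescence change, 30 min, RT. System: KDM5BΔAP 200 nM final, H3K4me3 peptide, α-KG, Fe(II), ascorbate, NAD⁺ plus FDH, pH 7.5 HEPES. Compounds: titrated, 10 min pre-incubation with enzyme.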
# * marks the source's active call; other numbers are inactive results; i = inactive. Potency means the concentration at half of the fitted maximal effect.
SMILES,KDM5B inhibitor
Cn1cc(-c2nc(N3CCOCC3)cc3c2CN(c2ccccc2)C3=O)cn1,20µM*
Cc1cccc(C)c1NC(=O)CN1CCCN(c2ccc(C(F)(F)F)cn2)CC1,i
COc1ccc(N2C(=O)CSC23CCN(C(=O)c2ccccc2Br)CC3)cc1,35.5µM*
COc1ccc(CN2CCCC23Cc2ccccc2CNC3=O)c(O)c1 (stereo not given),i
Cc1oc(-c2ccccc2)nc1CSc1nc2c(c(=O)[nH]1)CCC2,i
COc1ccc(Cn2cc(C(=O)c3ccc(F)cc3)c(=O)c3cc4c(cc32)OCCO4)cc1,i
CCCCCn1c(=O)[nH]c2cc(C(=O)Nc3ccc(OC)c(OC)c3)ccc2c1=O,i
Cc1cn2nc(C(=O)NCc3ccccc3F)cc2c(N2CCCC2)n1,25.1µM*
CCOCCCNc1nc2c(c(=O)n(C)c(=O)n2C)n1Cc1ccc(Cl)cc1,i
COc1ccc(-c2cc(N3CCCN(C(=O)c4ccccc4OC)CC3)n[nH]2)cc1,i
COc1ccccc1OCCNC(=O)CCC[C@@H]1[C@H]2CCCN3CCC[C@@H](CN1C(C)=O)[C@@H]23,i
COc1cc(NC(=O)CCSc2nc(-c3ccco3)cc(C(F)(F)F)n2)cc(OC)c1OC,i
COc1ccccc1CNC(=O)Cc1csc2nc(-c3ccc(F)cc3)cn12,i
O=C(NCc1c[nH]c2ncccc12)C1CCCC1,i
CCOC(=O)c1oc2ccccc2c1COC(=O)CNC(=O)c1cccc(OC)c1,i
COC(=O)c1ccc(C(=O)NCC2(c3ccccc3)CCC2)cc1,i
COc1ccc(NC(=O)Cn2cccc2-c2nc(-c3ccccc3)no2)cc1,i
CC1(C)C(=O)NC(=O)N1CC(=O)N1CCCC(CCc2c(F)cccc2F)C1 (stereo not given),i
Cc1nnc(-c2cc(-c3cccc(N(C)C)c3)ccn2)n1Cc1ccccc1,i
CCn1nc(C(=O)N(Cc2ccccc2)c2c(N)n(CCOC)c(=O)[nH]c2=O)c2ccccc2c1=O,i
O=C(Nc1ccc(F)cc1Cl)Nc1ccccc1C(F)(F)F,i
C=C(C)Cn1c(NCCC)nc2c1c(=O)[nH]c(=O)n2C,i
CC(C)c1ccc(N2CC(C(=O)NCc3nc(C(C)C)no3)CC2=O)cc1 (stereo not given),i
NC(CO)C(=O)OCc1ccccc1 (stereo not given),i
CCOC(=O)/C(C#N)=C/c1cccn1-c1ccc(Cl)cc1,i
SMILES,KDM5B inhibitor
O=c1[nH]cccc1-c1nc2ccccc2[nH]1,i
O=C(NCCCCc1ccccc1)c1ccncc1,i
Cc1csc(NC(=O)c2nc3c(o2)CCN(Cc2c(F)cccc2F)CC3)n1,i
O=C1NCc2ccccc2CC12CCCN2Cc1ccc(O)cc1 (stereo not given),i
CCN1CCN(C(=O)c2cc3ccc(OC)cc3[nH]2)CC1,i
CSc1ccc(-c2nc(CN3CCOC(CCO)C3)c(C)o2)cc1 (stereo not given),15.8µM*
Cc1noc(C)c1C(=O)N1CCC2(CC1)CC(c1ccccc1)C(=O)N2C (stereo not given),i
CC(Oc1ccc(Cl)cc1)C(=O)N1CCN(c2nccs2)CC1 (stereo not given),i
CN1Cc2ncnc(N3CCOCC3)c2CN(c2cccnc2)C1=O,i
Cc1cccc(-c2[nH]ncc2CNC(=O)c2cccc(N(C)C)c2)c1,28.2µM*
COc1ccc(C(=O)N2CC3CC(C2)[C@H]2CCCC(=O)N2C3)cc1 (stereo not given in full),i
COc1cccc([S+](=O)([O-])N2CCn3c(nn(-c4ccc(F)cc4F)c3=O)C2)c1,25.1µM*
Cc1ccc(C)c(NC(=S)N2CCN(S(=O)(=O)c3ccccc3)CC2)c1,i
Fc1cccc(-c2cn[nH]c2C2CCNCC2)c1,i
Cc1oc(-c2ccc(Cl)cc2)nc1CSc1nc2ccncc2[nH]1,i
Cc1cc(-c2nc3ccncc3[nH]2)c(C)[nH]1,31.6µM*
COc1ccc(-c2cc3c(ccn3C)c(C(=O)NCCC(N)=O)n2)cc1OC,35.5µM*
CCC(O)c1cc2n(n1)CCN(C(=O)Cc1noc3ccccc13)C2 (stereo not given),i
c1cn2c(NC3CCCCC3)c(-c3ccc(N4CCOCC4)cc3)nc2cn1,i
Clc1ccc(-c2noc3ncnc(N4CCCCC4)c23)cc1,i
COc1ccc(C2Cn3nnc(-c4nc(-c5cccc(F)c5)no4)c3CO2)cc1 (stereo not given),i

# Screening results: PubChem BioAssay, National Center for Advancing Translational Sciences (NCATS)
